Calls of active or inactive are those of the source. Unless noted, how the calls were made is not given here.

Test [1] concerns XIP peptide (Xip251-270) binding. In words: XIP fragment 251-270 binding compounds – biochemical, small-molecule microarray, fluorescence 635/667 nm, 0.1 µg/mL protein, primary screen (AID 1182). Particulars: fluorescent protein binding, 635 nm, higher = more signal, called active from +8 up or from −8 down.
For a further test, the system named is XIP peptide (Xip251-270). In words: compounds binding XIP fragment 251-270 – biochemical, small-molecule microarray, fluorescence 635/667 nm, 0.5 µg/mL protein, primary screen (AID 1183). Particulars: fluorescence 635 nm, higher = more signal.
A short description of test [2]: blood-stage malaria parasite viability loss – strain 3D7, DAPI fluorescence, 100 nL, primary screen (AID 1184).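 Further: parasites grown inside human red blood cells in medium with human serum.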 Particulars: P. falciparum 3D7 growth, 3 d, higher = more signal.
Test [3] deals with Homeobox protein Hox-A13 (Mus musculus) (UniProt Q62424). In words: disruptors of Hoxa13 oligonucleotide interaction – biochemical, fluorescence polarization, labeled oligonucleotide, primary screen (AID 1185). Particulars: Hoxa13:DNA binding, 15 min, higher = more signal, called active from +8 up or from −8 down.
Test [4] in a line: blockers of DNA damage checkpoint Chk1 activation – imaging, HeLa, hydroxyurea, phospho-Chk1 antibody, percent positive cells, primary screen (AID 1186). Particulars: hydroxyurea-induced phospho-Chk1 immunofluorescence imaging, higher = more signal.
The nature of test [5]: blockers of DNA damage checkpoint Chk1 activation – imaging, HeLa, hydroxyurea, phospho-Chk1 nuclear intensity, primary screen (AID 1187). The settings on record: hydroxyurea-induced phospho-Chk1 immunofluorescence imaging, higher = more signal.

Homeobox protein Hox-A13 (Mus musculus), sequence (Q62424 whole entry, looked up): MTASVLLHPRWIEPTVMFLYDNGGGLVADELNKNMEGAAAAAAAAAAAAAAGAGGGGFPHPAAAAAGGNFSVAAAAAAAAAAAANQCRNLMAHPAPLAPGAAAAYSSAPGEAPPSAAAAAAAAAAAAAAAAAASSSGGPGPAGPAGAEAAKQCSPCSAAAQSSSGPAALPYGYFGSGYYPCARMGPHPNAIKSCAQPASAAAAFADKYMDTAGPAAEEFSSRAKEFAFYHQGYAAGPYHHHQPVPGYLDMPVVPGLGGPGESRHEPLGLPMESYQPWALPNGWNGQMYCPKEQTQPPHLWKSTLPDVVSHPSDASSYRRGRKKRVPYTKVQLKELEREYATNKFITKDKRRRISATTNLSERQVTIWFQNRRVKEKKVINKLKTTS

With `O=C(C1N=C(c2ccc(OCCCO)cc2)N(c2ccccc2)O1)N1CCOCC1` (stereo not drawn), the composite z-score was 0.254 (inactive) in test [1] and 0.206 in the test on XIP peptide (Xip251-270). Also, the z-score in test [2] was -0.277; in test [3] it was -2.88 (inactive); in test [4], -0.554 (inactive); in test [5], -0.262 (inactive).

On to `CC(C)(C)OC(=O)CC[C@]1(C(=O)NCC(O)CO)COC(c2ccc(OCCCO)cc2)=N1` (stereo partly drawn), for which the composite z-score in test [1] is 0.273 (inactive); with XIP peptide (Xip251-270) it was 0.151. The z-score was -0.104 in test [2], -3.95 (inactive) in test [3], 0.505 (inactive) in test [4] and 0.437 (inactive) in test [5].

On to `CC(C)C[C@H]1NC(=O)[C@@]23C(=O)N[C@@H](Cc4ccccc4)C2[C@H](C)[C@@]2(C)O[C@H]2C3/C=C/C/C=C\CNC(=O)[C@H](Cc2ccccc2)NC1=O` (stereo partly drawn), for which the results for the composite z-score (in test [1]; in the test with XIP peptide (Xip251-270)) were 0.303 (inactive) and 0.725, respectively. The z-score in test [2] is -1.45; in test [3], -7.51 (inactive); in test [4], -0.0464 (inactive); in test [5], 0.426 (inactive).

For the compound `CCCCCCC#C[Si](O[C@H](c1ccccc1)c1cn([C@H](CO)Cc2ccccc2)nn1)(C(C)C)C(C)C`, the composite z-score in test [1] is 0.207 (inactive); with XIP peptide (Xip251-270) it was 0.0718. The z-score is 0.221 in test [2], -1.34 (inactive) in test [3], -0.653 (inactive) in test [4] and -0.496 (inactive) in test [5].

For `C=CCN1C(=O)[C@@]2(O[C@@H](CCO)[C@H]([Si](C)(C)c3ccc(OC)cc3)[C@H]2C)c2cc(NC(=O)c3ccc(OC)cc3)ccc21`, the composite z-score is 0.574 (inactive) in test [1] and 0.208 with XIP peptide (Xip251-270). Moreover, the z-score in test [2] was -2.77; in test [3], -4.58 (inactive); in test [4] it was -0.176 (inactive); in test [5], 0.416 (inactive).

With `C=CCC(OC(C)=O)[C@@H]1[C@@H](N(Cc2ccc(-c3ccccc3)cc2)C(=O)Cc2ccc(F)cc2)c2cc(OCCCO)ccc2N1C(=O)c1ccc(-c2ccccc2)cc1` (stereo partly drawn), the results for the composite z-score (in test [1]; in the test on XIP peptide (Xip251-270)) were -0.142 (inactive) and 0.166, respectively. For the same compound, the z-score in test [2] is -1.9; in test [3] it was -0.778 (inactive); in test [4] it was -0.517 (inactive); in test [5] it was -0.285 (inactive).

Consider `N#Cc1ccc(NN2C(C(O)c3c(F)cccc3Cl)C=CC3C(=O)N(c4ccccc4)C(=O)C32)cc1` (stereo not drawn), for which the composite z-score was 0.817 (inactive) in test [1] and 0.748 in the test on XIP peptide (Xip251-270). Moreover, the z-score in test [2] was -0.677; in test [3] it was 0.238 (inactive); in test [4] it was 0.0345 (inactive); in test [5], 0.0457 (inactive).

As for `Cc1ccc(S[C@]2(C(=O)NC(C)C)CC(=O)N(Cc3ccccc3Cl)[C@@H]2c2ccc(CO)cc2I)cc1`, the composite z-score in test [1] is 0.226 (inactive); in the test with XIP peptide (Xip251-270), 0.293. The z-score in test [2] is 0.906; in test [3] it was -3.31 (inactive); in test [4] it was 0.244 (inactive); in test [5], 0.723 (inactive).

Consider `CN(C)C(=O)[C@@]1(Cc2ccccc2CN=[N+]=[N-])N=C(c2ccc(OCCCO)cc2)O[C@H]1c1ccccc1`, for which the composite z-score in test [1] was 1.79 (inactive); in the test on XIP peptide (Xip251-270) it was 0.817. In addition, the z-score was -2.27 in test [2], -5.09 (inactive) in test [3], -0.631 (inactive) in test [4] and -0.679 (inactive) in test [5].

Consider `CN1C(=O)C2C=CC(C(O)c3cc(C(F)(F)F)cc(C(F)(F)F)c3)N(N3CCCCC3)C2C1=O` (stereo not drawn), for which the values for the composite z-score (in test [1]; with XIP peptide (Xip251-270)) were 0.11 (inactive) and 0.289, respectively. In addition, the z-score in test [2] is -0.0782; in test [3], -4.54 (inactive); in test [4], -1.22 (inactive); in test [5] it was -1.63 (inactive).

For `COc1ccc(C(O)C2C=CC3C(=O)N(C)C(=O)C3N2N2CCCCC2)c2ccccc12` (stereo not drawn), the composite z-score in test [1] was 0.591 (inactive); in the test with XIP peptide (Xip251-270), 0.637. Moreover, the z-score in test [2] was -0.179; in test [3], -4.89 (inactive); in test [4], 0.294 (inactive); in test [5], 0.312 (inactive).

For the compound `COC(=O)c1c(CC[C@@H](CO)NC(=O)N[C@H](Cn2cc(Cc3ccccc3)nn2)C(C)C)oc(C(C)=O)c1C(=O)OC`, the composite z-score in test [1] was 0.369 (inactive); in the test on XIP peptide (Xip251-270), -0.0446. For the same compound, the z-score was -1.99 in test [2], -0.701 (inactive) in test [3], 1.02 (inactive) in test [4] and 1.38 (inactive) in test [5].

`COc1ccc(CCNC(=O)[C@@]2(C)c3ccccc3C(=O)N(Cc3cc(F)cc(C(F)(F)F)c3)[C@H]2c2ccc(CO)cc2)cc1`: the composite z-score in test [1] is 0.17 (inactive); in the test with XIP peptide (Xip251-270), 0.464. For the same compound, the z-score in test [2] was -1.49; in test [3] it was -4.2 (inactive); in test [4], 0.027 (inactive); in test [5], 0.116 (inactive).

(Values after PubChem BioAssay.)
